Measurements reported in PMC5540273 (PLoS ONE, 2017).

The compounds below were run on SIK2. Conditions: concentration: 1 μM,replicates: in singlicate; n = 1.
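Also: KINOMEscan kinase panel screen.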

| SMILES | %Inh |
| --- | --- |
| COc1cccc(C2=C(Nc3cccc(Cl)c3)C(=O)NC2=O)c1 [SB-341556] | 99.9% |
| CCn1c(-c2nonc2N)nc2cncc(CNC3CCNCC3)c21.Cl [SB-747651] | 0% |
| Cn1ccc2ncnc(Oc3ccc(NC(=O)Nc4cncc(C(F)(F)F)c4)c(Cl)c3)c21 | 0% |
| CN(c1ccccc1CNc1nc(Nc2ccc3c(c2)CC(=O)N3)ncc1C(F)(F)F)S(C)(=O)=O | 40% |
| COc1cccc(CNC(=O)NC2CCN(c3ccnc(Nc4cc(OC)c(OC)c(OC)c4)n3)C2)c1 (stereo not shown) [GSK1379765] | 0% |
| COc1cc(Nc2nccc(N3CCC(NC(=O)c4cccc(C#N)c4)C3)n2)cc(OC)c1OC (stereo not shown) [GSK1379751] | 0% |
| COc1cc2nccc(Nc3ccc(Oc4ccccc4)cc3)c2cc1OC.Cl [GI261656] | 0% |
| O=C(Nc1cccc(C(F)(F)F)c1)c1cccc(Oc2ccc3nccn3n2)c1 | 0% |
| Nc1nccc(-c2ccc3c(N)n[nH]c3c2)n1 [GSK1034945] | 0% |
| C[C@@H](Oc1cc(-n2cnc3cc(-c4cnn(C)c4)ccc32)sc1C(N)=O)c1ccccc1Cl [GSK580432] | 74% |
| CCNCC(Cc1ccccc1)NC(=O)c1cc(Br)c(-c2ccnc3[nH]ccc23)s1.Cl.Cl (stereo not shown) [GSK1383280] | 0% |
| O=C(Nc1ccc(Oc2ccc3nc(NC(=O)C4CC4)cn3n2)c(F)c1)c1cccn(-c2ccccc2)c1=O | 8% |
| N#Cc1cccc(C(=O)NC2CCN(c3ccnc(Nc4ccc(F)cc4)n3)C2)c1 (stereo not shown) [GSK1379708] | 0% |
| CSc1nccc(-c2c(-c3ccc(F)cc3)ncn2CCCN2CCOCC2)n1.Cl [SB-217146] | 0% |
| COc1cccc(OC)c1C(=O)Nc1cccc(-c2nn3ccccc3c2-c2ccnc(Nc3cccc(F)c3)n2)c1 [GSK361065] | 0% |
| O=C(NOCC1CC1)c1cc(Br)c(F)c(F)c1Nc1ccc(I)cc1Cl | 21% |
| Cc1ccc(CC(=O)N2CCc3cc(-c4cn(C)c5ncnc(N)c45)ccc32)cc1 [GSK2634758] | 0% |

| SMILES | %Inh |
| --- | --- |
| CC(C)c1nc(-c2cccc(NS(=O)(=O)c3ccccc3)c2)c(-c2ccnc(Nc3ccc4c(c3)CN(C)CC4)n2)s1 [GSK1649598] | 87% |
| Cc1ccc(C(=O)Nc2ccc(Oc3ccc4nc(NC(=O)C5CC5)cn4c3)c(F)c2)c(=O)n1-c1ccccc1 | 19% |
| c1ccc(Oc2ccc(Nc3ccnc4ccc(-c5ccccn5)cc34)cc2)cc1 [GW407034] | 0% |
| O=C(Nc1n[nH]c2cc(-c3ccco3)ccc12)C1CC1 [SB-737447] | 0% |
| C[C@@H]1CNc2c(sc3ccc4nc(-c5ccc(O)cc5)ccc4c23)C(=O)N1 | 16% |
| CCn1c(-c2nonc2N)nc2cncc(Br)c21 [SB-738004] | 7% |
| CS(=O)c1ccc(-c2coc3ccc(-c4n[nH]c(=O)o4)cc23)cc1 (stereo not shown) | 11% |
| CN1CCN(CCCNc2nccc(-c3c(-c4ccc(F)cc4)nn4cc(C(N)=O)ccc34)n2)CC1 [GW622475] | 9% |
| CC(C(=O)NC1CCN(c2ccnc(Nc3ccc(F)cc3)n2)C1)c1ccc(Cl)cc1 (stereo not shown) [GSK1379713] | 0% |
| CC(=O)c1c(-c2ccncc2)[nH]c(-c2ccncc2)c1C [GW493036] | 0% |
| CS(=O)(=O)c1cccc(CNc2nc(Nc3ccc4c(c3)[C@@H]3C[C@@H]4CNC3=O)ncc2C(F)(F)F)c1 | 47% |
| FC(F)(F)c1cc(Br)cc(Nc2nccc(-c3cnn4ncccc34)n2)c1 [GW810578] | 0% |
| CC(=O)Nc1ccc(-c2cc3ncnc(SCC(=O)O)c3s2)cc1 | 24% |
| NC(=O)Nc1sc(-c2ccc(F)cc2)cc1C(N)=O [GW789449] | 16% |
| CN(c1cccc(CNc2nc(Nc3ccc4c(c3)CC(=O)N4)ncc2C(F)(F)F)c1)S(C)(=O)=O | 56% |
| COC(=O)Nc1nc2cc(Oc3ccc(NC(=O)Nc4cc(C(F)(F)F)ccc4Cl)cc3)ccc2[nH]1.Cl [GW697465] | 0% |
| COc1ccc(Nc2nccc(N3CCC(NC(=O)c4cccc(C#N)c4)C3)n2)cc1 (stereo not shown) [GSK1379730] | 0% |
